Where two headings read alike, the source gives them in different places. Screen size: about 13,000 compounds; about 3,200 (25%) showed an effect of 50% or more. Some of the results follow.
System: P. falciparum stage V gametocytes
Set-up: BacTiter-Glo ATP luminescence viability of purified stage V gametocytes in 384-well plates, per cent inhibition versus DMSO
Details: 48 h, 5 µM, inhibitor

O=C(/C=C/c1ccc(Cl)c(Cl)c1)NCCCCCCN1CCN(C(=O)Nc2cccc(Cl)c2)CC1 [TCMDC-135831]
% Inhibition: -35.92%

COc1ccc2c(c1CNCCCCCCNCc1c(OC)ccc3c1CCCC3)CCCC2 [TCMDC-137817]
% Inhibition: 117.4%

CCCCCCN1CCCN(Cc2ccc(C(=O)Nc3ccc(C)c(F)c3)cc2)CC1 [TCMDC-136411]
% Inhibition: 22.16%

O=C(Nc1ccc(Br)cc1)N(CCN1CCOCC1)CC(O)COCc1ccc(F)cc1 (centres unmarked) [TCMDC-141489]
% Inhibition: 29.66%

NCc1ccc(Nc2nccc(Nc3ccc(-c4ccccc4)cc3)n2)cc1 [TCMDC-136004]
% Inhibition: 25.82%

Cc1cc2ncn(-c3nccc(NCc4ccc(F)cc4)n3)c2cc1C [TCMDC-135877]
% Inhibition: 11.81%

O=C(O)c1ccc(-c2c[nH]c3ncc(-c4ccc(Cl)cc4)cc23)cc1 [TCMDC-135860]
% Inhibition: 22.96%

CCN(CC)CCN(Cc1ccc(-c2ccc(Br)cc2)cc1)C(=O)Cn1c(CCc2cccc(F)c2F)nc(=O)c2ccccc21 [TCMDC-141305]
% Inhibition: 51.66%

Cc1cc(-c2ccc3occ(CCN)c3c2)cnc1N [TCMDC-138139]
% Inhibition: 54.74%

Cc1cc(Nc2ccc(OCc3ccccc3Cl)cc2)c2cc(Cl)ccc2n1 [TCMDC-123799]
% Inhibition: -30.43%

O=C(Nc1cccc(C(F)(F)F)c1)c1cccc2[nH]c(C(F)(F)F)nc12 [TCMDC-141579]
% Inhibition: 65%

O=C(Nc1cccc(-c2cccc(-c3nc4ccccc4[nH]3)c2)c1)NC1CC1c1ccccc1 (centres unmarked) [TCMDC-133256]
% Inhibition (% Inhibition): 3.053%

Cc1ccc(NC(=O)c2cccc(CN3CCCN(Cc4cccc(O)c4)CC3)c2)cc1 [TCMDC-135961]
% Inhibition: 28.04%

O=C(CC(=O)C(F)(F)F)c1ccc2c(c1)OCO2 [TCMDC-125824]
% Inhibition: -11.59%

O=C(/C=C/c1ccc(Cl)c(Cl)c1)NCCCCCN1CCCN(C(=S)Nc2cccc(Cl)c2)CC1 [TCMDC-135894]
% Inhibition: 9.594%

O=C(NCc1cccc(Br)c1)c1ccc(CNC2CCN(Cc3ccccc3)CC2)cc1 [TCMDC-140788]
% Inhibition: 24.75%

COc1c(F)ccc2ncc(Cl)c(CCN3CCC(NCc4ccc5c(n4)NC(=O)CS5)CC3)c12 [TCMDC-141955]
% Inhibition: 54.36%

CNCCNCc1cccc(-c2ccc(-c3nc4ccc(C(F)(F)F)cc4[nH]3)cc2)c1 [TCMDC-132834]
% Inhibition: 79.7%

O=C(Nc1ccc(-c2ccccc2)cc1)Nc1cccc(OCCN2CCCC2)c1 [TCMDC-139541]
% Inhibition: -48.88%

Oc1ccc(-c2ccccc2)cc1CNC1CCCCC1 [TCMDC-137603]
% Inhibition: -11.44%

CC(CN1CCN(C)CC1)C(=O)Nc1ccc(-c2csc(-c3nc4ccccc4[nH]3)c2)cc1 (centres unmarked) [TCMDC-132391]
% Inhibition: 31.65%

Cc1cc(NC(=O)c2cccs2)ccc1OC1CCN(Cc2ccc(C#N)cc2)CC1 [TCMDC-133954]
% Inhibition: 61.72%

O=C(N[C@@H](CC1CCCCC1)C(=O)NCCN1CCOCC1)c1ccc(O)c(-c2ccc(Cl)c(Cl)c2)c1 [TCMDC-140854]
% Inhibition: 37.92%

Cc1noc(C)c1-c1ccc2c(Nc3ccc(C(F)(F)F)cc3)c(C(N)=O)cnc2c1.Cl [TCMDC-136019]
% Inhibition: 23.08%

Cc1[nH]cc(Br)c(=O)c1-c1ccc(Oc2ccc(OC(F)(F)F)cc2)cc1 [TCMDC-136197]
% Inhibition: -4.559%

CCN(CCCN1CCCCC1)c1cc(C)nc(Nc2cccc(C(F)(F)F)c2)n1 [TCMDC-132451]
% Inhibition: 9.673%

Cc1cc(C2CCN(CCCCNC(=O)c3ccc(NC(=O)c4ccc(Cl)cc4)cc3)CC2)c(C)cc1OCc1cccnc1 [TCMDC-138318]
% Inhibition: -16.74%

O=C(Nc1ccc(S(=O)(=O)N2CCOCC2)cc1)c1cc(-c2cc(Cl)ccc2O)n[nH]1 [TCMDC-125204]
% Inhibition: -22.77%

O=C(Nc1ccc(Br)cc1)c1cc(Br)ccc1NS(=O)(=O)c1ccc(C(F)(F)F)cc1 [TCMDC-139752]
% Inhibition: 29.13%

COc1ccc(CC2(c3ccc(F)cc3)N=C(N)N(CCCc3cccnc3)C2=O)cc1 (centres unmarked) [TCMDC-136541]
% Inhibition: 12.34%

COc1cc2c(cc1OCCN1CCC(N3CCCC3)CC1)N(C(=O)/C=C/c1ccccc1Cl)CC2 [TCMDC-140968]
% Inhibition: 80.73%

CCc1cc(-c2onc(C(F)(F)F)c2-c2ccccc2)c(O)cc1OC [TCMDC-124464]
% Inhibition: 25.65%

COC(=O)C(c1ccc(NC(=O)[C@H](CC(C)C)NC(=O)OC(C)(C)C)cc1)c1ccc(NC(=O)[C@H](CC(C)C)NC(=O)OC(C)(C)C)cc1 [TCMDC-131874]
% Inhibition: -21.29%

CCN(CC)CCCN1CCN(C(=O)c2cccc(-c3noc(C(F)(F)F)n3)c2)CC1 [TCMDC-132421]
% Inhibition: -5.247%

Cc1ccc2[nH]c3c(NCCN(C)C)ncnc3c2c1 [TCMDC-124581]
% Inhibition: -20.4%

O=C(Nc1cccc(OCCN2CCCC2)c1)Nc1ccc(Cl)c(Cl)c1 [TCMDC-139540]
% Inhibition: 28.24%

OC(CNc1ccnc(Nc2ccccc2)n1)c1ccc(C(F)(F)F)cc1 (centres unmarked) [TCMDC-136598]
% Inhibition: -1.002%

Cc1ccc(NC(=O)Nc2ccc(Cn3ncc(N4CCCNCC4)c(Cl)c3=O)cc2)cc1 [TCMDC-133332]
% Inhibition: 5.468%

O=C(Nc1ccncc1)c1cc(C(=O)Nc2ccncc2)cc([N+](=O)[O-])c1 [TCMDC-125671]
% Inhibition: 89.24%

COc1ccccc1CCNc1nc(C)cc(N[C@@H](Cc2ccccc2)C(=O)NCc2cccs2)n1 [TCMDC-134802]
% Inhibition: 51.92%

O=C(Nc1cccc(Cl)c1)c1cnc(N2CCN(c3ccncc3)CC2)c(Cl)c1 [TCMDC-134600]
% Inhibition: 12.94%
